Hits are enriched below; roughly 21% of the tested compounds scored in any of these assays.
Pf growth 96h: Primary qHTS for delayed death inhibitors of the malarial parasite plastid, 96 hour incubation | P. falciparum luciferase reporter growth, 96 h | Potency, µM (highest dose often 28.7 µM), for inactives: top-dose activity change, negative = inhibition, usual class: inhibitors | 320,000 tested, 6.9% active; also: potency is read from the fitted curve at half-maximal effect; % is scaled to controls: 0 for no effect and ±100 for the full control effect
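Readout is luminescence from an integrated firefly luciferase in P. falciparum. Red cells, 2% hematocrit and 0.05% parasitemia final, were cultured with compound through two parasite generations (96 hours) at 37 C, 5% CO2.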
Shiga toxin inh: A qHTS for Small Molecule Inhibitors of Shiga Toxin; 290,000 tested, 9.2% active; inhibition, % at 38.7 µM; Vero cells, Shiga toxin protein synthesis inhibition reporter; in the data active = inhibition mostly above about 28%, no sharp cut-off; inactive = mostly below about 43%; also: 0% is about no effect
Pf growth 48h: Primary qHTS for delayed death inhibitors of the malarial parasite plastid, 48 hour incubation; 310,000 tested, 5.9% active; Potency, µM (titrated, usually from 28.7 µM), for inactives: at the top dose activity change, negative = inhibition, actives largely listed as inhibitors; P. falciparum luciferase growth in erythrocytes, 48 h; also: potency is read from the fitted curve at half-maximal effect; % is scaled to controls: 0 for no effect and ±100 for the full control effect
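Read-out is firefly luciferase luminescence from an integrated reporter in P. falciparum, so falling signal marks reduced parasite growth. Infected erythrocytes were at 2% hematocrit and 0.1% parasitemia (final) in Albumax-supplemented RPMI 1640.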
CHX counter: Cycloheximide Counterscreen for Small Molecule Inhibitors of Shiga Toxin. cell reporter, cycloheximide protein synthesis inhibition counterscreen. max response, %. 300,000 tested, 12% active. AID 2314, 2010; in the data active = max response mostly above about 13%, no sharp cut-off; inactive = mostly below about 14%; also: read at 38.3 µM for the half of the compounds with a filed dose; 0% is about no effect
* marks the source's active call; other numbers are inactive results; i = inactive; ? = inconclusive; nt = no result given; [ ] = remark or other dose. Unless noted, calls follow the shape of the dose curve; as a rule, active = well fitted inhibition curve with a large enough effect; inconclusive = small, poorly fitted or top-dose-only effect, or another doubt; inactive = no such curve, though single readings can be large or run the other way.

SMILES | Pf growth 96h | Shiga toxin inh | Pf growth 48h | CHX counter
C=CC[N+]1([C@H]2C[C@H]3[C@@H]4CC[C@H]5C[C@H](O)[C@@H](N6CCOCC6)C[C@]5(C)[C@H]4CC[C@]3(C)[C@H]2OC(C)=O)CCCC1 | 4.3µM* | nt | 6.7µM* | nt
CCCNC(=O)C1CC(c2ccccc2C(F)(F)F)=NO1 (stereo not drawn) | 62% | nt | ? | nt
CC(=O)Nc1cccc(N(C)S(C)(=O)=O)c1 | 40% | -2 | 0% | -4
Cc1cc(-c2csc(NC(=O)c3ccc(S(=O)(=O)N(C)C)cc3)n2)c(C)n1-c1ccccc1 | 10µM* | 9 | ? | -3
O=C(NC1CCCCCC1)C1CCCN(c2ncccn2)C1 (stereo not drawn) | 0% | 38 | ? | 24*
COc1cc2c(cc1OC)C(c1ccc(Br)cc1)N(C(=O)c1ccccc1C(=O)O)CC2 (stereo not drawn) | ? | -14 | -19% | -4
COc1ccc(Cn2nnnc2C(CC(C)C)N2CCC(C(N)=O)CC2)cc1 (stereo not drawn) | ? | 77* | -10% | 44*
CC(C)c1ccc(NC(=S)NNC(=O)C2CC2)cc1 | -12% | 13 | 7% | 2
Cc1cc2c(cc1S(=O)(=O)C(C)CC(=O)NCc1ccco1)OCC(=O)N2 (stereo not drawn) | -19% | -2 | 30% | -3
CC(=O)N1CCN(C(=O)CSc2nnc(C)n2-c2ccccc2)CC1 | 0% | -7 | 26% | 0
CN1CCN(CCC(=O)N2c3ccccc3Sc3ccc(C(F)(F)F)cc32)CC1 | 11µM* | 12 | ? | 10
CCN1C(=NCCc2cccs2)N[C@@H](CCc2ccccc2)[C@H](C(=O)NCCc2cccs2)[C@H]1C | 7% | -3 | 1.5µM* | 2
Cc1ccc(CSCC(=O)NCc2cccnc2)cc1 | i | -14 | 1% | -3
CN1CCN(c2ccccc2NC(=O)c2ccc(-c3ccccc3)cc2)CC1 | nt | -14 | ? | -7
O=C(CN1CCN(c2ccccc2)CC1)Nc1ccccc1Cl | -3% | -9 | -15% | -2
Oc1c(CN2CCOCC2)cc(COCc2ccccc2)c2cccnc12 | 31% | 26 | 2.6µM* | 28*
CC(C)(CC(=O)O)CC(=O)N1CCCN(c2nccc(C(F)(F)F)n2)CC1 | 0% | -5 | -2% | 3
COc1ccc(NC(=O)CN2C(=O)c3ccccc3Sc3ccc(C(=O)N4CCOCC4)cc32)c(OC)c1 | -14% | -10 | 10µM* | 1
COc1ccc(CCNC(=O)CCN2C(=O)c3cccc4cccc(c34)C2=O)cc1OC | 3% | -6 | 3% | -5
COc1cc(C2NCC(c3ccc(Cl)cc3Cl)c3c2[nH]c2ccccc32)cc(OC)c1OC (stereo not drawn) | 12µM* | -6 | 13µM* | -1
Cc1ccc(NC(=S)NC(=O)C2CCCC2)cc1C | ? | 91* | 20% | 50*
O=C(N/C(=C/c1cccc([N+](=O)[O-])c1)C(=O)N1CCOCC1)c1ccc(Br)cc1 | -29% | -2 | ? | 4
O=C1CC(c2ccccc2Oc2cccc(Cl)c2)C(n2cncn2)C(=O)C1C1NCCc2ccccc21 (stereo not drawn) | -14% | 12 | 0% | 6
COc1ccc(-c2cccc(C(=O)Nc3ccc(C)cc3)c2)cc1 | 125% | 16 | 6% | 1
Cc1ccccc1NC(=O)c1cccc(S(=O)(=O)N2CCOCC2)c1 | ? | -5 | 21% | 0
SMILES | Pf growth 96h | Shiga toxin inh | Pf growth 48h | CHX counter
Cc1ccc(NC(=O)C(=O)NCCCN2CCCC2=O)cc1 | 184% | nt | 15% | nt
O=C(Nc1ccc(-c2cn3c(n2)SCC3)cc1)c1ccco1 | 110% | 65* | 62% | 40*
COc1ccc(NC(=O)C2CCCN(c3ncccn3)C2)cc1 (stereo not drawn) | -3% | 92* | 59% | 30*
COC(C[C@@H]1O[C@@H]1[C@@H](O)COCc1ccccc1)OC | 72% | 3 | 54% | -8
COc1ccc(O[C@H]2C=C[C@@H](c3ccccc3)O[C@@H]2CO/N=C(\C)CCN2CCc3nc(-c4ccccc4)c(-c4ccccc4)cc3C2)cc1 | ? | -18 | 10µM* | -3
Cc1cccc(C)c1NC(=O)CN(C)CC(=O)Nc1ccccc1Oc1ccccc1 | 12µM* | -17 | ? | 12
Cc1cccc(C2(c3cccc(C)c3)CC2C(=O)Nc2ccc([N+](=O)[O-])cc2O)c1 (stereo not drawn) | ? | -2 | 2.1µM* | 1
O=C(Nn1cnnc1)c1ccc(Cl)c(Cl)c1 | 1% | nt | 14% | -2
Cc1ccnc(N/C=C(/NC(=O)c2ccccc2)C(=O)N/N=C\c2ccc(Cl)cc2)n1 | 71% | 2 | 74% | 10
CN1CCN(c2ccccc2NC(=O)c2cccc(OCc3ccccc3)c2)CC1 | nt | -15 | 5.2µM* | -2
Clc1ccc(CN2C3=NCCCN3c3ccccc32)cc1 | ? | -3 | ? | 0
NCCCNc1nc(N)c([N+](=O)[O-])c(NC2CCCCC2)n1 | ? | -13 | 2.3µM* | -8
CCSc1nnc(NC(=O)CCc2ccccc2)s1 | 121% | -14 | nt | -1
COCCOC(=O)C1=C(C)NC(=O)NC1c1c(F)cccc1Cl (stereo not drawn) | 341% | -4 | 25% | -5
Cc1cc(C(C)(C)C)ccc1NC(=O)CC(C)(C)CC(=O)O | 30% | 82* | 57% | 49*
CN1CCN(Cc2cc(Cl)c3cccnc3c2OC(=O)c2cccs2)CC1 | ? | -8 | ? | -6
COc1ccc(-c2noc(C3CCCN(C(=O)Nc4ccccc4F)C3)n2)cc1 (stereo not drawn) | ? | 24 | 73% | 38*
COc1ccccc1NS(=O)(=O)c1ccc(N/N=C/C=C/c2ccccc2[N+](=O)[O-])c([N+](=O)[O-])c1 | ? | 7 | ? | -2
NC(N)=N/N=C/c1ccccc1OC(F)F | -7% | -18 | ? | -2
CS(=O)(=O)c1ccc([C@H](O)[C@H](CF)NC(=O)C(Cl)Cl)cc1 | 2µM* | nt | ? | nt
O=S1(=O)N=C(N/N=C/c2cccs2)c2ccccc21 | 13µM* | -2 | ? | -1
CC(C)CC(c1nnnn1C1CCCC1)N1CCC(C(N)=O)CC1 (stereo not drawn) | 0% | 3 | -2% | 7
Cc1ccc(N2C(=O)C3CCCN3C2=S)cc1C (stereo not drawn) | -28% | 28 | -23% | 16*
O=C(OCc1nc2ccccc2s1)c1ccc(Br)o1 | 9% | 80* | 50% | 28*
Cc1ccc(NC(=S)NC2CC3CCC(C2)N3Cc2ccco2)cc1C (stereo not drawn) | 12µM* | -7 | ? | -1
SMILES | Pf growth 96h | Shiga toxin inh | Pf growth 48h | CHX counter
CC(C)(C)c1ccc(Oc2cccc(C3CC(=O)C(C4NCCc5ccccc54)C(=O)C3n3cncn3)c2)cc1 (stereo not drawn) | 14% | 10 | 1.2µM* | 9
O=C(CSCc1ccccc1Br)NNC(=S)NCc1ccco1 | -8% | -4 | 16% | 3
CCOC(=O)Cc1c(C)nc2cc(C)nn2c1C | 13µM* | 21 | -1% | -3
Cn1cnnc1SCC(=O)Nc1ncc(C(F)(F)F)cc1Cl | 13% | 14 | 106% | -5
CC(C)(C)c1ccc(-n2ncc3c2CCCC3NC(=O)CN2CCCCC2=O)cc1 (stereo not drawn) | 15% | 13 | 8% | 1
COC(=O)C1(Cc2ccc(O)cc2)OC(=O)C(O)=C1c1ccc(O)cc1 (stereo not drawn) | -12% | -10 | ? | -6
Cc1c(NC(=O)C(C)Sc2nc(N)cc(=O)[nH]2)c(=O)n(-c2ccccc2)n1C (stereo not drawn) | -5% | nt | -9% | nt
CCCNC(=O)Cn1c(=O)oc2cc(S(=O)(=O)N3CC(C)CC(C)C3)ccc21 (stereo not drawn) | 3% | 9 | ? | -1
CC(=O)N1CCN(c2ccc(NC(=O)c3cccc(OCc4ccccc4)c3)cc2)CC1 | ? | -8 | 10% | 12
O=C(CC1SC(N2CCOCC2)=NC1=O)Nc1ccccc1Cl (stereo not drawn) | 5% | nt | 31% | nt
Cc1ccc(Nc2nc3ccccc3o2)cc1F | i | 83 | nt | 38*
Cc1cc(C(=O)OCc2nc3ccccc3s2)c(C)o1 | nt | 105* | 102% | 53*

Bioassay records deposited in PubChem by National Center for Advancing Translational Sciences (NCATS).
